Eight compounds from PubChem BioAssay (EPA / NIEHS) can be followed below.

Test [1] can be described thus: ATG_RORE_CIS: Attagene CIS-FACTORIAL HepG2 Assay for human RAR-related Orphan Receptor Element (RORE) (AID 2282959). The conditions noted are these: HepG2 Attagene cis-factorial RORE reporter, mRNA; actives raise or lower the signal. Put shortly: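 Measured here: transcript induction of a cis-regulated reporter in HepG2 cells transiently transfected via FuGene 6. After 24 h, RNA was processed by RT-PCR and fluorescent capillary electrophoresis; DMSO defined baseline activity.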

Test [2] can be described thus: ATG_Sox_CIS: Attagene CIS-FACTORIAL HepG2 Assay for human SRY-box transcription factor (SOX) (AID 2282960). As to conditions: HepG2 Attagene cis-factorial SOX reporter, mRNA; actives raise or lower the signal. An outline of the steps: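 Using transiently transfected HepG2 cells, reporter transcription driven by cis elements was assessed 24 h after dosing. Signal was fluorescence of capillary-separated RT-PCR products, with DMSO defining baseline activity.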

Test [3] addresses Transcription factor Sp1 (Homo sapiens) (UniProt P08047). Kind of test: ATG_Sp1_CIS: Attagene CIS-FACTORIAL HepG2 Assay for human Specificity Protein 1 (Sp1) (AID 2282961). As to conditions: HepG2 Sp1 cis-reporter transcription, actives raise or lower the signal. An outline of the steps:
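After transient transfection of HepG2 cells with cis-promoter reporter units and 24 h chemical treatment, reporter transcripts were quantified by RT-PCR and capillary electrophoresis fluorescence. Gain- and loss-of-signal fitted against DMSO.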

A short description of test [4]: ATG_SREBP_CIS: Attagene CIS-FACTORIAL HepG2 Assay for human Sterol Regulatory Element Binding (SREBP) (AID 2282962). As to conditions: HepG2 Attagene cis-factorial SREBP reporter, mRNA; actives raise or lower the signal. An outline of the steps: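 HepG2 cells transiently transfected with multiplexed cis-promoter reporter units sensing endogenous transcription factors; reporter mRNA measured 24 h after dosing by RT-PCR, 6-FAM labeling, HpaI digestion and capillary electrophoresis. Bidirectional fit versus DMSO.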

Test [5] concerns the target Signal transducer and activator of transcription 3 (Homo sapiens) (UniProt P40763). Kind of test: ATG_STAT3_CIS: Attagene CIS-FACTORIAL HepG2 Assay for human Signal Transducer and Activator of Transcription 3 (STAT3) (AID 2282963). As to conditions: HepG2, Attagene cis-factorial STAT3 reporter transcription; actives raise or lower the signal. Put shortly: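 Transcript-level reporter assay. HepG2 transient MRTU transfection, 24 h exposure, fluorescence detection after RT-PCR and CE; DMSO baseline.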

Test [6] in a line: ATG_TA_CIS: Attagene CIS-FACTORIAL HepG2 Assay for human TA Basal Promoter (AID 2282964). As to conditions: HepG2 Attagene CIS-factorial TA basal promoter reporter; actives raise or lower the signal. An outline of the steps: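 Background-control readout: TA basal promoter reporter mRNA, fitted in both directions relative to DMSO. Measured by RT-PCR and capillary electrophoresis 24 hours after treating HepG2 human liver cells transiently carrying multiplexed cis-regulated reporter constructs.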

The nature of test [7]: ATG_TAL_CIS: Attagene CIS-FACTORIAL HepG2 Assay for human TAL Basal Promoter (AID 2282966).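 Note: background control endpoint measuring basal TAL promoter reporter mRNA not a specific factor.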 As to conditions: HepG2 Attagene cis-factorial TAL promoter reporter; actives raise or lower the signal. Put shortly: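 HepG2 cells were transiently transfected with promoter-driven multiplexed reporter units and dosed for 24 h. Reporter mRNA was measured by RT-PCR with capillary electrophoresis fluorescence; bidirectional fits used DMSO as baseline, serving as a background control.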

Test [8] is described as follows: ATG_TGFb_CIS: Attagene CIS-FACTORIAL HepG2 Assay for human Transforming Growth Factor (TGF) (AID 2282967). The conditions noted are these: HepG2 Attagene CIS TGFb reporter, mRNA transcription; actives raise or lower the signal. An outline of the steps: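 Endogenous TGFB1-linked transcription factor activity read as reporter mRNA via RT-PCR and capillary electrophoresis, 24 h after dosing transiently transfected HepG2 cells. Gain or loss of signal fitted relative to DMSO.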

The nature of test [9]: ATG_VDRE_CIS: Attagene CIS-FACTORIAL HepG2 Assay for human Vitamin D Receptor Element (VDRE) (AID 2282968). The conditions noted are these: HepG2 VDRE cis-reporter transcription, actives raise or lower the signal. An outline of the steps: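 RT-PCR/CE readout of reporter mRNA; HepG2, transient transfection, 24 h dosing; DMSO baseline; bidirectional analysis.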
The target of test [10] is Nuclear receptor subfamily 1 group I member 3 (Homo sapiens) (UniProt Q14994). Kind of test: ATG_CAR_TRANS: Attagene TRANS-FACTORIAL HepG2 Assay for human Constitutive Androstane Receptor (CAR) (AID 2282969; active = hit-call score of the fitted dose curve at least 0.9, where 1 is the maximum;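 note: activators raise reporter mRNA above DMSO so AC50 marks induction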). As to conditions: HepG2 Attagene TRANS-FACTORIAL CAR reporter. An outline of the steps:
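HepG2 cells transiently transfected with multiplexed GAL4-UAS reporter units expressing chimeric NR-Gal4 proteins; compound exposure 24 h. Reporter mRNA measured by RT-PCR, 6-FAM labelling, HpaI digestion and capillary electrophoresis; gain-of-signal fitted against DMSO baseline.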

Test [11] concerns the target Estrogen receptor (Homo sapiens) (UniProt P03372). Kind of test: ATG_ERa_TRANS: Attagene TRANS-FACTORIAL HepG2 Assay for human Estrogen Receptor alpha (ERa) (AID 2282970; active = hit-call score of the fitted dose curve at least 0.9, where 1 is the maximum). The conditions noted are these: HepG2 Attagene TRANS ERa GAL4 reporter, mRNA. Put shortly:
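HepG2 cells transiently transfected with multiplexed GAL4-UAS reporter units; ERa activity read via exogenous chimeric NR-Gal4 protein. After 24 hour compound exposure, reporter mRNA measured by RT-PCR with 6-FAM labelling and capillary electrophoresis; gain-of-signal fitted relative to DMSO.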

Test [12] addresses Steroid hormone receptor ERR1 (Homo sapiens) (UniProt P11474). Kind of test: ATG_ERRa_TRANS: Attagene TRANS-FACTORIAL HepG2 Assay for human Estrogen-Related Receptor alpha (ERRa) (AID 2282971; active = hit-call score of the fitted dose curve at least 0.9, where 1 is the maximum). As to conditions: HepG2 Attagene TRANS reporter, ERRa transactivation. Put shortly: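 HepG2 cells transiently transfected with multiplexed GAL4-UAS reporter units reading chimeric ERRa-Gal4 activity; 24 h compound exposure. Reporter mRNA measured by RT-PCR, 6-FAM labelling, HpaI digest and capillary electrophoresis; gain of signal fitted versus DMSO baseline.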

Test [13] deals with X-box-binding protein 1 (Homo sapiens) (UniProt P17861). Kind of test: ATG_Xbp1_CIS: Attagene CIS-FACTORIAL HepG2 Assay for human X-box Binding Protein 1 (XBP1) (AID 2282972). The conditions noted are these: HepG2 XBP1 cis-element reporter, Attagene multiplex; actives raise or lower the signal. An outline of the steps: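 HepG2 cells transiently transfected with multiple cis-element reporter units report endogenous TF activity; 24 h exposure, then reporter mRNA measured by RT-PCR, 6-FAM labelling, HpaI digestion and capillary electrophoresis. Bidirectional fitting versus DMSO.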

Test [14] can be described thus: ATG_M_19_TRANS: Attagene TRANS-FACTORIAL HepG2 Assay for M19 Transcription Factor (Internal Marker) (AID 2282974; active = hit-call score of the fitted dose curve at least 0.9, where 1 is the maximum). As to conditions: HepG2 Attagene TRANS-FACTORIAL M19 internal marker reporter. Put shortly:
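Gain-of-signal in reporter mRNA, relative to DMSO, was scored from capillary electrophoresis fluorescence. HepG2 cells carried transiently transfected multiple reporter transcription units and were incubated with test chemicals for 24 h.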

Test [15] addresses Estrogen-related receptor gamma (Homo sapiens) (UniProt P62508). The experiment in a line: ATG_ERRg_TRANS: Attagene TRANS-FACTORIAL HepG2 Assay for human Estrogen-Related Receptor gamma (ERRg) (AID 2282977; active = hit-call score of the fitted dose curve at least 0.9, where 1 is the maximum;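 note: hits increase reporter signal over DMSO so potencies reflect activators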). As to conditions: HepG2 Attagene TRANS reporter, ERRg transactivation. An outline of the steps:
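Transfect HepG2 with multiple GAL4-UAS reporter transcription units; dose chemicals 24 h; isolate RNA, reverse-transcribe with oligo(dT), PCR-amplify, label with 6-FAM, digest with HpaI; size fragments by capillary electrophoresis. DMSO serves as negative control.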

For test [16], the target named is Bile acid receptor (Homo sapiens) (UniProt Q96RI1). Kind of test: ATG_FXR_TRANS: Attagene TRANS-FACTORIAL HepG2 Assay for Farnesoid X Receptor (FXR) (AID 2282979; active = hit-call score of the fitted dose curve at least 0.9, where 1 is the maximum;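 note: hits raise reporter mRNA above DMSO so AC50 marks FXR activation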). The conditions noted are these: HepG2 Attagene TRANS FXR-GAL4 reporter transcription. An outline of the steps:
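HepG2 cells transiently transfected with reporter constructs in which a chimeric FXR-GAL4 protein drives a GAL4-UAS reporter; 24 h compound exposure. Reporter mRNA measured by RT-PCR, FAM labelling, HpaI digestion and capillary electrophoresis; gain-of-signal versus DMSO.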

A short description of test [17]: ATG_TCF_b_cat_CIS: Attagene CIS-FACTORIAL HepG2 Assay for human T-Cell-Factor with beta-catenin (TCF/b-cat) (AID 2282965). The conditions noted are these: HepG2 TCF/beta-catenin cis-reporter transcription, actives raise or lower the signal. An outline of the steps:
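Using capillary electrophoresis as the read-out, labelled reporter cDNA fragments from transiently transfected HepG2 were sized and quantified. Exposure lasted 24 hours; activity in either direction was referenced to DMSO.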

Test [18] is described as follows: ATG_GAL4_TRANS: Attagene TRANS-FACTORIAL HepG2 Assay for GAL4 (Internal Marker) (AID 2282976; active = hit-call score of the fitted dose curve at least 0.9, where 1 is the maximum). As to conditions: HepG2 Attagene TRANS GAL4 internal marker reporter. An outline of the steps:
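HepG2 cells transiently transfected with multiplexed GAL4-UAS reporter constructs were dosed for 24 h. Reporter mRNA was measured by RT-PCR, 6-FAM primer extension, HpaI digestion and capillary electrophoresis, and gain of signal was fitted relative to DMSO.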

Test [19] deals with Glucocorticoid receptor (Homo sapiens) (UniProt P04150). Kind of test: ATG_GR_TRANS: Attagene TRANS-FACTORIAL HepG2 Assay for human Glucocorticoid Receptor (GR) (AID 2282978; active = hit-call score of the fitted dose curve at least 0.9, where 1 is the maximum;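 note: activators score as hits since higher reporter transcript over DMSO is fitted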). The conditions noted are these: HepG2 Attagene TRANS GR reporter, mRNA transcription. An outline of the steps: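 HepG2 transient transfection, multiple reporter units, GAL4-UAS under NR-GAL4 chimera control. 24 h treatment. Reporter mRNA by RT-PCR/CE fluorescence, DMSO as negative control.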

Molecules are shown by their SMILES. Results filed as inconclusive are left out. Activity calls are given as the source filed them. Rule for the calls, unless noted: active = hit-call score of the fitted dose curve at least 0.9, where 1 is the maximum; inactive = score below 0.9.

Chain of Estrogen receptor (Homo sapiens) (P03372 whole entry, looked up, the tested form may be a part): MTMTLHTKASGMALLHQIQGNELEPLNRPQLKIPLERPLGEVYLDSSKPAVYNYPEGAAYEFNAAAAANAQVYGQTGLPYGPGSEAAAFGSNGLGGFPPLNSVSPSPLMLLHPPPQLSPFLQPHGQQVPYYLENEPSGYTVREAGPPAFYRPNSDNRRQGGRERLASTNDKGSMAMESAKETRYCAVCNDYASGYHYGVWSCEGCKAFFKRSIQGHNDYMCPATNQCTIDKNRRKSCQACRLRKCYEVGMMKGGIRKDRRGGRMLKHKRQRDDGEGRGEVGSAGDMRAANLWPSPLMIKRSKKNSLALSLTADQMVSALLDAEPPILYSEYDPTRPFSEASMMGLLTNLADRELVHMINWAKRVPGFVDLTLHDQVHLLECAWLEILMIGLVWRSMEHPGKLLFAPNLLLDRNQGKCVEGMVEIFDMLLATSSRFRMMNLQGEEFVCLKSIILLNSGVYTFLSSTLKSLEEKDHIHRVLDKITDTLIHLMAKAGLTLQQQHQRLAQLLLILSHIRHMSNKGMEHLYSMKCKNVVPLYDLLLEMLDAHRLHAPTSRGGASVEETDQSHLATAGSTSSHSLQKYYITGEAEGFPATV
Chain of Glucocorticoid receptor (Homo sapiens) (P04150 whole entry, looked up, the tested form may be a part): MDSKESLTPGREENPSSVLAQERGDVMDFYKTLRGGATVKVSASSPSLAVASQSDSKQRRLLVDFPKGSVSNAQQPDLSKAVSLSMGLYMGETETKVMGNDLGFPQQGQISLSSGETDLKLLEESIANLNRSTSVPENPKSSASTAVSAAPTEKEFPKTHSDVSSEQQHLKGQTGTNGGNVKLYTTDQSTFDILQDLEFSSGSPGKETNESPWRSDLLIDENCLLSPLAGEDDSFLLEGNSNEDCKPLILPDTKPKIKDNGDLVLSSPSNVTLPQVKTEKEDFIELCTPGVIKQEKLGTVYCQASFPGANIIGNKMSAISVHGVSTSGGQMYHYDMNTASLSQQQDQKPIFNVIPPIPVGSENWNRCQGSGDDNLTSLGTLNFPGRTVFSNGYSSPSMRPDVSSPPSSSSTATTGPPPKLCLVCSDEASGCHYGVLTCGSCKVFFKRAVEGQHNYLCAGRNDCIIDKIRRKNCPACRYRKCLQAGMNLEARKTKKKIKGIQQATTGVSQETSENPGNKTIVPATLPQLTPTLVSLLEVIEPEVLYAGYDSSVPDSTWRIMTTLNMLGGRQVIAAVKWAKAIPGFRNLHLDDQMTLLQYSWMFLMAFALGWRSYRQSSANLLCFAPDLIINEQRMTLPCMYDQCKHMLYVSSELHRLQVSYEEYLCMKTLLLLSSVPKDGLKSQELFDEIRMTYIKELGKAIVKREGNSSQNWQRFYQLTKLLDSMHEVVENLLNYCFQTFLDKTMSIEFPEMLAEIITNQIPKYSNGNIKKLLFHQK
Chain of Steroid hormone receptor ERR1 (Homo sapiens) (P11474 whole entry, looked up, the tested form may be a part): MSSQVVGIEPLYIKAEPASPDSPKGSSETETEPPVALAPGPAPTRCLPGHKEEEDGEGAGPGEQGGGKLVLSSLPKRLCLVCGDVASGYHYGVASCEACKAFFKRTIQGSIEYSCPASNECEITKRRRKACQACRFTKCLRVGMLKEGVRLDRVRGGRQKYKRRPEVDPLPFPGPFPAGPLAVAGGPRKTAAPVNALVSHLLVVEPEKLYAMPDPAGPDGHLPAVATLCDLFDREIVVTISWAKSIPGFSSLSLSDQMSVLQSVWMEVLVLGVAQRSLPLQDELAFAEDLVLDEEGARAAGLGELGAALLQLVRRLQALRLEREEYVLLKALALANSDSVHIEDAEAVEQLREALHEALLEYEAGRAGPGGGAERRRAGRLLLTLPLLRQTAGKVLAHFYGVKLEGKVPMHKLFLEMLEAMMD
Chain of X-box-binding protein 1 (Homo sapiens) (P17861 whole entry, looked up): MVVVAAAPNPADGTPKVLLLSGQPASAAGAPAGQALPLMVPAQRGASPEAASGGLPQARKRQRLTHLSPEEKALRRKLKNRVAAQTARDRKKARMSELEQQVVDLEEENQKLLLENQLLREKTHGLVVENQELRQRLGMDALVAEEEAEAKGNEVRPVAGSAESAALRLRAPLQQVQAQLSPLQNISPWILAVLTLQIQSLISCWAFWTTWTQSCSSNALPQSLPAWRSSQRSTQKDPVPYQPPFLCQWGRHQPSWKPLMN
Chain of Transcription factor Sp1 (Homo sapiens) (P08047 whole entry, looked up): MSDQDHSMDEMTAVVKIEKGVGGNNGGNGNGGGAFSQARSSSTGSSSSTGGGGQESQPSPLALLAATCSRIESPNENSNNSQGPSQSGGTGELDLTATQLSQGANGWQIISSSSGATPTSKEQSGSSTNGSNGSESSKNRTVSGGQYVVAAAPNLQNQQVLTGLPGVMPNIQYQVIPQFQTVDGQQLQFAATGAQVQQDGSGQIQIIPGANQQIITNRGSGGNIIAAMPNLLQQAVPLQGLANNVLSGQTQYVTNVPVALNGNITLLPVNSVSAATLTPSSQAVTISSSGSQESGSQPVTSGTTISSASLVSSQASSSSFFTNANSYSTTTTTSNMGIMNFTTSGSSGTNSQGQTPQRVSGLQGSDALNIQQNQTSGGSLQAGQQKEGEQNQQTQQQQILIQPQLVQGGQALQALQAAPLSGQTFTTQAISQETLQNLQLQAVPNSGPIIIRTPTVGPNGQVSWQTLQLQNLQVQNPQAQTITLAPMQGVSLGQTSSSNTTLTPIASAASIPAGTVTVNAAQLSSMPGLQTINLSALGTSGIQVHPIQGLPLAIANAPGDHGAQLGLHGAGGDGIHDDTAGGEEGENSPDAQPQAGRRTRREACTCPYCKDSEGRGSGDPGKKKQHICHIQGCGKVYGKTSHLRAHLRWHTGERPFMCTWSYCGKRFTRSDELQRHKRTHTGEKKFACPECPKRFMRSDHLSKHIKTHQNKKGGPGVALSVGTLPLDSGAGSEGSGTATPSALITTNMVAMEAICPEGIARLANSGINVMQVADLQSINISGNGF
Chain of Bile acid receptor (Homo sapiens) (Q96RI1 whole entry, looked up, the tested form may be a part): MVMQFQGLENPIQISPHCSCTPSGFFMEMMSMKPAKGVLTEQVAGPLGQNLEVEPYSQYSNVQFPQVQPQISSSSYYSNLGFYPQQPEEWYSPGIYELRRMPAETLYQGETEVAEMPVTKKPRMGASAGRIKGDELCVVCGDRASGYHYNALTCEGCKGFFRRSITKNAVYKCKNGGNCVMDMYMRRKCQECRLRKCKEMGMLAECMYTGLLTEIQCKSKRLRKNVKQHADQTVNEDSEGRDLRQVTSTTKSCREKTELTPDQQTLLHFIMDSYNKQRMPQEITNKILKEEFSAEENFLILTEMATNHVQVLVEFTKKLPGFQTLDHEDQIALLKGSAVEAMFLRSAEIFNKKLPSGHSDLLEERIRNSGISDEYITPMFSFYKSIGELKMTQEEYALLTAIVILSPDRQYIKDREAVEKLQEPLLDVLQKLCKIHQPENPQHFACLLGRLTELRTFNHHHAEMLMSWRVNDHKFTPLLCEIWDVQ
Chain of Signal transducer and activator of transcription 3 (Homo sapiens) (P40763 whole entry, looked up): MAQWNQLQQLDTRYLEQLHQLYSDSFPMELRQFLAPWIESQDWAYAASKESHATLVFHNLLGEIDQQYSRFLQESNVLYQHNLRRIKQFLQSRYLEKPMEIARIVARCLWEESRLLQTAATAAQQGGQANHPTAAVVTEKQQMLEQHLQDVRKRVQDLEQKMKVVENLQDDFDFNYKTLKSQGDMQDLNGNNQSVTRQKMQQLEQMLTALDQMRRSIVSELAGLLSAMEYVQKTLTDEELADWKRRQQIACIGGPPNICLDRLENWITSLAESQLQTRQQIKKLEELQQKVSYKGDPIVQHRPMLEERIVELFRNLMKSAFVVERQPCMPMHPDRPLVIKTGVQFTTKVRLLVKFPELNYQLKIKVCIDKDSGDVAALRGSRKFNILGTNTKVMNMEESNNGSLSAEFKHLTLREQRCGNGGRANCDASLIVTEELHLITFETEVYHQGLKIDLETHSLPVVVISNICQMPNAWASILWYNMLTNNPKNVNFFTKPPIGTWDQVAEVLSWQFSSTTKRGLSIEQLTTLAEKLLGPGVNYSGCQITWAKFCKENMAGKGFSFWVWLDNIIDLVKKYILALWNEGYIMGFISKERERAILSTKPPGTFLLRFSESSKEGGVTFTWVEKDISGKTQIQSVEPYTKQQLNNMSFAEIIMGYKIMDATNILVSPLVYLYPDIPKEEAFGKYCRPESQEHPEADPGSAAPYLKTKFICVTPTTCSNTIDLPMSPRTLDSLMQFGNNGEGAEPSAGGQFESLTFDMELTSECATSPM
Chain of Nuclear receptor subfamily 1 group I member 3 (Homo sapiens) (Q14994 whole entry, looked up, the tested form may be a part): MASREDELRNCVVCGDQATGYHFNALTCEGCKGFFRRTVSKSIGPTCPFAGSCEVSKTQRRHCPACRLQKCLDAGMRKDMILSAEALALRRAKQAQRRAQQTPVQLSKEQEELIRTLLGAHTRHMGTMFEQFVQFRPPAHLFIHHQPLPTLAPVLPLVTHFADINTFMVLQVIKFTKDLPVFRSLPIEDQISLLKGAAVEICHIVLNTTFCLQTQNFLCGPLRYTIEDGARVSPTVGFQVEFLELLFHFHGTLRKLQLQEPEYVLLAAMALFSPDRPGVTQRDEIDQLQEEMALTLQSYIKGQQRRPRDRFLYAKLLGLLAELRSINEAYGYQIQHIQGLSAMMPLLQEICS
Chain of Estrogen-related receptor gamma (Homo sapiens) (P62508 whole entry, looked up, the tested form may be a part): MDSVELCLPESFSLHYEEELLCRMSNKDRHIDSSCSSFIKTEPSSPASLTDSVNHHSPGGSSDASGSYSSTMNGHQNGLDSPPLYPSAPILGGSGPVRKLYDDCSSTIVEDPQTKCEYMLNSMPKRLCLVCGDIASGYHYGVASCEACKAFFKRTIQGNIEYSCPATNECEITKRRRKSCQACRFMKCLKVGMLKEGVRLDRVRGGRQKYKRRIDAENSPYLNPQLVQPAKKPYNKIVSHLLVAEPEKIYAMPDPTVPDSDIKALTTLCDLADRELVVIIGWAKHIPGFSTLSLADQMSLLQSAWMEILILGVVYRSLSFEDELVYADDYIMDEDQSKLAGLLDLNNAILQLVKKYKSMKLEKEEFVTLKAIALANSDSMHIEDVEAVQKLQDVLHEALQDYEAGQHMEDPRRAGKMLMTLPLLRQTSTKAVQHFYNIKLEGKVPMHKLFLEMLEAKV

For orientation: AC50 means the midpoint of the concentration-response curve, whichever way the signal moves. Regarding `CC(C)(C)c1cc([N+](=O)[O-])cc(C(C)(C)C)c1O`, the AC50 in test [1] is 28.7 µM (active); in [8] it was 26.3 µM (active); in test [9] it was 3.16 µM (active); in test [13] it was 4.78 µM (active). Moreover, the compound was called inactive in test [2], in [3], in [4], in test [5], in [6] and in test [7]. Besides, the outcome in test [10], in test [11], in [12], in test [14], in test [15] and in test [16] was inactive.
`CCCCOC(C)=O`: the call in test [1], in test [2], in test [3], in test [4], in [5] and in [6] was inactive. Moreover, the compound was classed as inactive in test [17], in [7], in test [8], in [11], in test [13] and in test [14]. Moreover, the compound was classed as inactive in test [18] and in test [16].
Take `BrCCCCBr`: the outcome in [1], in [2], in test [3], in test [4], in test [5] and in test [6] was inactive. Moreover, the result in [17], in test [7], in [8], in test [13], in [18] and in test [19] was inactive.
On to `Cc1cc(Cl)ccc1OC(C)C(=O)O` (configuration not stated), for which the result in test [1], in test [2], in test [3], in test [4], in test [5] and in test [6] was inactive. In addition, the compound was classed as inactive in test [17], in test [7], in [8], in test [13] and in test [14].
For the compound `CCOC(=O)OC1=C(c2cc(C)ccc2C)C(=O)NC12CCC(OC)CC2` (configuration not stated), the outcome in test [1], in test [2], in test [3], in [4], in test [5] and in test [6] was inactive. Also, the result in test [17], in test [7], in test [8], in test [11], in test [13] and in test [19] was inactive. The outcome in test [16] was inactive.
For `CC(=O)CN(CC(C)=O)N=O`, the outcome in [1], in [2], in test [3], in test [4], in test [5] and in test [6] was inactive. For the same compound, the result in test [17], in [7], in test [8], in test [12], in test [13] and in test [18] was inactive. Also, the compound was classed as inactive in [19].
For the compound `Nc1ccc(Br)cc1`, the compound was classed as inactive in test [1], in test [2], in test [3], in test [4], in test [5] and in test [6]. Besides, the compound was called inactive in test [17], in test [7], in test [8], in [13], in test [14] and in [18]. For the same compound, the result in [16] was inactive. Besides, the AC50 in test [19] is 100 µM (active).
In the case of `O=C(CCl)NCO`, the result in [1], in test [2], in [3], in test [4], in test [5] and in test [6] was inactive. In addition, the outcome in test [17], in test [7], in test [10], in [12], in test [13] and in test [18] was inactive. In addition, the result in test [15] was inactive. Further, the AC50 in test [8] is 0.765 µM (active).
